Measurements taken from PubChem BioAssay.
Measured potencies and affinities stand elsewhere. Records with an inconclusive call do not appear. Calls of active or inactive are those of the source.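 How the source made its calls, unless noted: active means falling signal with fitted half-maximal potency no higher than twice the top valid tested dose; inconclusive means poor fit quality, or flat fit spanning -70% to -30%; inactive means potency over limit, rising signal, or flat fit inside 30%.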

How the values were obtained:
[1] = Cryptococcus neoformans growth inhibition, dose response, Alamar Blue, cherry-picks (AID 686998)
[2] = inducers of Cryptococcus neoformans cell lysis, dose response, AK release luminescence, cherry-picks (AID 687000;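 active means fitted dose curve reaches 40% lysis signal rise at or below the highest valid concentration tested for that sample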;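 further: luminescent detection of adenylate kinase leaking from lysed yeast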)
[3] = HepG2 cell cytotoxicity, dose response, cytotoxicity control, cherry-picks, set 2 (AID 687002;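 active means a dose-response fit showing signal loss, with half-maximal concentration no higher than twice the top tested dose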)
[4] = HeLa cell cytotoxicity, dose response, cytotoxicity control, ATP luminescence, cherry-pick samples (AID 687004;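 active means a fitted half-maximal concentration no higher than twice the top valid tested dose, with signal falling as cells die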)

Measured: outcome

O=C(c1cccc(F)c1)N1CCCCN2[C@@H](CO)[C@H](c3ccc(-c4ccncc4)cc3)[C@@H]2C1
inactive: all assays above

COCC(=O)N(C)C[C@@H]1Oc2ncc(C#CCC3CCCC3)cc2C(=O)N([C@@H](C)CO)C[C@H]1C
inactive: all assays above

COc1cccc(S(=O)(=O)Nc2ccc3c(c2)[C@@H]2C[C@H](CC(=O)NC4CCCCC4)O[C@H](CO)[C@@H]2O3)c1
inactive: all assays above

CO[C@H]1CN(C)C(=O)c2cc(NC(=O)c3ccccc3F)ccc2OC[C@H](C)N(C(C)=O)C[C@H]1C
inactive: all assays above

CNC(=O)CSc1ncnc2c1cnn2-c1ccccc1
inactive: all assays above

Cc1cccc(C)c1NC(=O)CNC(=O)C1CCCC1
inactive: all assays above

CCCC#Cc1cnc2c(c1)C(=O)N([C@@H](C)CO)C[C@H](C)[C@H](CN(C)C(=O)Nc1cccc(F)c1)O2
inactive: all assays above

O=C(Nc1cccc(F)c1)N[C@H]1CC[C@@H](CCNS(=O)(=O)c2cccc(Cl)c2)O[C@@H]1CO
inactive: all assays above

C[C@H]1CN([C@@H](C)CO)S(=O)(=O)c2ccc(Br)cc2O[C@@H]1CN(C)S(=O)(=O)c1ccccc1F
inactive: all assays above

CCNC(=O)C[C@@H]1CC[C@H]2[C@@H](COC[C@@H](O)CN2S(=O)(=O)c2ccccc2F)O1
inactive: all assays above

Cc1ccc(NC(=O)C2(C)CCCN2CC(C)C)cc1C (centres undefined)
inactive: all assays above

Cc1ccc(S(=O)(=O)N[C@@H]2CC[C@H](CCNC(=O)C3CCCC3)O[C@@H]2CO)cc1
inactive: all assays above

COc1cccc(S(=O)(=O)Nc2ccc3c(c2)[C@H]2C[C@H](CC(=O)NCc4ccccc4F)O[C@@H](CO)[C@H]2O3)c1
inactive: all assays above

COc1ccc(-n2ncc3c(SCC(=O)OC(C)C)ncnc32)cc1
inactive: all assays above

CCCNC(=O)Nc1ccc2c(c1)C(=O)N(C)C[C@@H](OC)[C@@H](C)CN(C(=O)CC)[C@H](C)CO2
inactive: all assays above

CN1C(=O)c2cc(NC(=O)NC3CCCC3)ccc2OC[C@H]2O[C@@H](CC(=O)NCC3CC3)CC[C@@H]21
inactive: all assays above

CN1CCN(C(=O)CN(c2ccc(I)cc2)S(=O)(=O)c2ccccc2)CC1
inactive: all assays above

CNC(=O)C[C@@H]1CC[C@@H]2[C@H](COc3ccc(NC(=O)c4cc(C)on4)cc3C(=O)N2C)O1
inactive: all assays above

CC1(C(=O)Nc2ccc3ccccc3c2)CCC(=O)N1C1CC1 (centres undefined)
inactive: all assays above

CNC(=O)C[C@H]1CC[C@H]2[C@H](COc3ccc(NC(=O)c4cc(C)on4)cc3C(=O)N2C)O1
inactive: all assays above

C[C@H](CO)N1C[C@H](C)[C@@H](CN(C)Cc2cccc(C(F)(F)F)c2)OCc2cnnn2CCCC1=O
inactive: all assays above

COc1ccc(S(=O)(=O)N[C@@H]2C=C[C@@H](CC(=O)N3CCC(Cc4ccccc4)CC3)O[C@H]2CO)cc1
inactive: all assays above

CC(C)NC(=O)N(C)C[C@@H]1OCCCC[C@H](C)Oc2ccc(NC(=O)Cc3ccccc3)cc2C(=O)N([C@H](C)CO)C[C@H]1C
inactive: all assays above

CCC(C)(C(=O)NC1CCCCC1)N(C(=O)C1CCC(=O)N1)c1ccc(C)cc1 (centres undefined)
inactive: all assays above

C[C@@H]1CN([C@H](C)CO)C(=O)CCCn2cc(nn2)CO[C@@H]1CN(C)C(=O)CCCN(C)C
inactive: all assays above

COc1ccc(OC(C)C(=O)NC(C)c2ccccc2)cc1 (centres undefined)
inactive: all assays above

C[C@@H]1CN([C@H](C)CO)C(=O)c2cc(/C=C/c3ccccc3)cnc2O[C@@H]1CN(C)S(C)(=O)=O
inactive: all assays above

C[C@@H]1CN([C@H](C)CO)C(=O)c2cc(NC(=O)CCC(F)(F)F)ccc2O[C@@H](C)CCCCO[C@@H]1CN(C)C(=O)c1ccncc1
inactive: all assays above

CC(C)(C)SCCNC(=O)CN(c1ccc(F)cc1)S(=O)(=O)c1ccccc1
inactive: all assays above

O=C(CSc1ncnc2c1cnn2-c1ccccc1)NC1CCS(=O)(=O)C1 (centres undefined)
inactive: all assays above

CNC[C@@H]1Oc2c(NS(=O)(=O)c3cccs3)cccc2C(=O)N([C@@H](C)CO)C[C@H]1C
inactive: all assays above

CN1C(=O)c2cccc3c(S(=O)(=O)N(C)C)ccc1c23
inactive: all assays above

CCCC#Cc1ccc2c(c1)O[C@@H](CN(C)C)[C@@H](C)CN([C@@H](C)CO)S2(=O)=O
inactive: all assays above

O=C(C[C@@H]1CC[C@@H]2[C@H](COC[C@H](O)CN2Cc2cccc(C(F)(F)F)c2)O1)NCc1ccc(Cl)cc1
inactive: all assays above

COc1cccc(-c2cn(CC[C@@H]3CC[C@H](NC(C)=O)[C@@H](CO)O3)nn2)c1
inactive: all assays above

O=C(Nc1cccc(F)c1)N[C@H]1CC[C@H](CCNS(=O)(=O)c2cccc(Cl)c2)O[C@@H]1CO
inactive: all assays above

COc1ccc(-n2ncc3c(SCC(=O)N4CCN(c5ccccc5OC)CC4)ncnc32)cc1
inactive: all assays above

Cc1ccc(N(CC(N)=O)S(=O)(=O)c2ccc(F)cc2)cc1
inactive: all assays above

CCC(=O)N1[C@H](C(=O)Nc2ccccc2)[C@@H](CO)[C@@H]2Cn3c(ccc(-c4ccncc4)c3=O)[C@@H]21
inactive: all assays above

COc1ccccc1NC(=O)N[C@H]1CC[C@@H](CCn2cc(-c3ccccc3OC)nn2)O[C@@H]1CO
inactive: all assays above

COc1ccc(NC(=O)Nc2ccc3c(c2)C(=O)N([C@H](C)CO)C[C@@H](C)[C@H](CN(C)S(=O)(=O)c2ccc(Cl)cc2)OCCCC[C@@H](C)O3)cc1
inactive: all assays above

COc1ccc(CN(C)C[C@H]2OCCCC[C@@H](C)Oc3ccc(NC(=O)c4ccccc4)cc3C(=O)N([C@H](C)CO)C[C@@H]2C)cc1
inactive: all assays above

Cc1ccc(S(=O)(=O)Nc2ccc3c(c2)C(=O)N([C@@H](C)CO)C[C@@H](C)[C@@H](CN(C)S(=O)(=O)c2ccc(Cl)cc2)OCCCC[C@H](C)O3)cc1
inactive: all assays above

C[C@H](CO)N1C[C@H](C)[C@H](CN(C)S(=O)(=O)c2ccc(F)cc2)Oc2ccc(NS(=O)(=O)c3ccc(Cl)cc3)cc2C1=O
inactive: all assays above

Cc1noc(C)c1NC(=O)N(C)C[C@H]1Oc2ccc(NS(=O)(=O)c3cn(C)cn3)cc2CC(=O)N([C@H](C)CO)C[C@H]1C
inactive: all assays above

CN1[C@H](C(=O)N2CCc3ccccc3C2)[C@@H](CO)[C@@H]2Cn3c(ccc(-c4cccnc4)c3=O)[C@@H]21
inactive: all assays above

Cc1ccccc1-n1ncc2c(SCC(=O)NC3CCCC3)ncnc21
inactive: all assays above

Cc1cc(C)c(NC(=O)C2CCCN2CCO)c(C)c1 (centres undefined)
inactive: all assays above

COCC(=O)Nc1ccc2c(c1)C(=O)N(C)C[C@@H](OC)[C@H](C)CN(Cc1ccccc1)[C@@H](C)CO2
inactive: all assays above

CCNC(=O)COc1cccc(C(=O)NCc2ccccc2)c1
inactive: all assays above

COc1ccc(CN(C)C[C@@H]2Oc3ccc(NC(=O)Nc4ccc(F)cc4)cc3CC(=O)N([C@H](C)CO)C[C@H]2C)cc1
inactive: all assays above

CNC(=O)C[C@@H]1CC[C@H]2[C@@H](COC[C@H](O)CN2C(=O)Nc2ccc3c(c2)OCO3)O1
inactive: all assays above

O=C(C[C@H]1C=C[C@H](NC(=O)Nc2cc(F)ccc2F)[C@@H](CO)O1)NCCCN1CCOCC1
inactive: all assays above

Cc1noc(C)c1NC(=O)N(C)C[C@@H]1Oc2ccc(NC(=O)NC(C)C)cc2CC(=O)N([C@H](C)CO)C[C@H]1C
inactive: all assays above

O=C(c1cccc(Br)c1)N1CCN(c2ccccn2)CC1
inactive: all assays above

O=C(C[C@@H]1C=C[C@@H](NC(=O)c2cccc(F)c2)[C@H](CO)O1)NCCN1CCCC1
inactive: all assays above
